Most compounds without a hit are left out; they make up all but 3.2% or so of the library.
FAS TE block – FAS thioesterase domain inhibitors, primary screen, biochemical, fluorescence intensity, uHTS. inhibition, % at 15 µM. recombinant FAS-TE, OMFH fluorogenic substrate, fluorescence endpoint. 0.67% of 360,000 active. Fatty acid synthase (Homo sapiens), P49327. AID 602261, 2012;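 active means compounds whose normalised, plate-corrected inhibition of enzyme fluorescence in the single-dose primary screen is 50% or more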
Target sequence (P49327 whole entry, looked up, the tested form may be a part): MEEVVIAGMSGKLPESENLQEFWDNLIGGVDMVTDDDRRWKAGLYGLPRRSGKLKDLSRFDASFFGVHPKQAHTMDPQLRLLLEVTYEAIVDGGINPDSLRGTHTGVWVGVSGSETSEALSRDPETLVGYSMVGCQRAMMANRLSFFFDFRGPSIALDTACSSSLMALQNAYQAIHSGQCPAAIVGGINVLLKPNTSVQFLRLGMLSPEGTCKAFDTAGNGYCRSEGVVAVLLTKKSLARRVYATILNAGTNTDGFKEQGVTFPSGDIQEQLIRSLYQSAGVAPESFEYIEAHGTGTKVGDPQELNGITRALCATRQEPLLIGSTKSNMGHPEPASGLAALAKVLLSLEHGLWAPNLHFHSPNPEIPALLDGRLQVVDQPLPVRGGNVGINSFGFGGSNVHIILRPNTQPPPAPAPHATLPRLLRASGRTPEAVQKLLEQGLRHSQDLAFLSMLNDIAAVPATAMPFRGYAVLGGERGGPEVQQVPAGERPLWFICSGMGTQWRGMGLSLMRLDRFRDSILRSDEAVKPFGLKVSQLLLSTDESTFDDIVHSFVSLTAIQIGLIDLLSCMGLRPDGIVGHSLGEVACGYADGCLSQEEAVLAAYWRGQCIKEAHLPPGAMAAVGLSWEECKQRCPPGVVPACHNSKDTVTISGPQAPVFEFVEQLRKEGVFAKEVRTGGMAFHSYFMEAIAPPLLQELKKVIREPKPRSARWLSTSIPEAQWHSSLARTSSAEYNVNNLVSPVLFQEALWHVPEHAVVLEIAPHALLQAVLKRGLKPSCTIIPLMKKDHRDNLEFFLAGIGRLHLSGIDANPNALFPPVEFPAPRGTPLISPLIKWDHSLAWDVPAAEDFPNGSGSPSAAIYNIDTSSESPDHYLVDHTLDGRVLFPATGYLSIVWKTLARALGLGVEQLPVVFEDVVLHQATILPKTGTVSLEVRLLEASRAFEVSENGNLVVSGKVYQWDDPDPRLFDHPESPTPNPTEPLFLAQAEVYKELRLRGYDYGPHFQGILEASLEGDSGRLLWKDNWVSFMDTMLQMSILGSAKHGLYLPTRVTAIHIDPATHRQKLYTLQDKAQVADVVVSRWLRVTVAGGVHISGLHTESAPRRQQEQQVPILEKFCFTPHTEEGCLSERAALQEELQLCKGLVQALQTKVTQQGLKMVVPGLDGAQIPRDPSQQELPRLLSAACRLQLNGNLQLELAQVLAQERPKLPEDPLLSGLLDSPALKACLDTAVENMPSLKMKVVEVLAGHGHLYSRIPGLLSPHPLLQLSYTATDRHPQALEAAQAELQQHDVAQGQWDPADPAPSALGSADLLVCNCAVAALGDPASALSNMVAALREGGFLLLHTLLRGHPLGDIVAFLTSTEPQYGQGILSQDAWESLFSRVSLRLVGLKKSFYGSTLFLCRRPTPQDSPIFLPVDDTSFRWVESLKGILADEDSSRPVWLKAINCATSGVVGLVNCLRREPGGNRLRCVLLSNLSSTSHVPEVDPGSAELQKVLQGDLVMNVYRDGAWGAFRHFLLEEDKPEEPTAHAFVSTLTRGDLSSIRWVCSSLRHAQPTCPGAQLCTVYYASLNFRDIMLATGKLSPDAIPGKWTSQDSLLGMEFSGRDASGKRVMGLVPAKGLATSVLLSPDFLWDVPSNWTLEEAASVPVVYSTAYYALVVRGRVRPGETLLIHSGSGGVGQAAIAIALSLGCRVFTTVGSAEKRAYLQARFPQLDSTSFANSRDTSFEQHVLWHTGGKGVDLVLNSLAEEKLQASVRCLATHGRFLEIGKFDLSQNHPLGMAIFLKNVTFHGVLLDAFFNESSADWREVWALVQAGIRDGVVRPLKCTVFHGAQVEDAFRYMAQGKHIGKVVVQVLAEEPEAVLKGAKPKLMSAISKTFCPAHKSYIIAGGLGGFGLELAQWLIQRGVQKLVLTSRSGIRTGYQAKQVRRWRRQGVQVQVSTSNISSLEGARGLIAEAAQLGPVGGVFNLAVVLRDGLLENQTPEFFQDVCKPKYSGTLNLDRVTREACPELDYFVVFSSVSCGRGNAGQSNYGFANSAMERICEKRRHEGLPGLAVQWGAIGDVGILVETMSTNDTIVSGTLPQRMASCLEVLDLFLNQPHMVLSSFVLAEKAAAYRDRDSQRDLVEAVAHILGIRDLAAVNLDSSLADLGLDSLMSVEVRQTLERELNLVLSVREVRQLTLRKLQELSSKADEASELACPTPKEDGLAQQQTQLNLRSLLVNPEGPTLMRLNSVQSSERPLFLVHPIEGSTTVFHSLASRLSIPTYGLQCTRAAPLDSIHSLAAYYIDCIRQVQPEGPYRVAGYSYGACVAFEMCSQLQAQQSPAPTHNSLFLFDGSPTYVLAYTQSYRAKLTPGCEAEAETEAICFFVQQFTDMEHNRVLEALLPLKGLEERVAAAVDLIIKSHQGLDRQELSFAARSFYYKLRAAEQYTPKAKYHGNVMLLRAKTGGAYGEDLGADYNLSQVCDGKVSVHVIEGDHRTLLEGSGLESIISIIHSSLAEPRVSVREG
CRFR2-BP antag – antagonists of CRF-BP/CRF-R2 complex, primary screen, cell-based, HEK293, calcium dye fluorescence, uHTS. 0.59% of 350,000 active. CRF-induced calcium fluorescence. AID 588475, 2011. inhibition, % at 11.8 µM;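 active means inhibition of the ligand-induced calcium signal above about 50% at the single tested concentration, limit read from the data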
CRFR2-BP ag – agonists of CRF-BP/CRF-R2 complex, primary screen, cell-based, HEK293, calcium dye fluorescence, uHTS; CRF-binding protein / CRF receptor 2 complex (human); calcium dye fluorescence (FLIPR); percent of saturating CRF peptide response; activation, % at 13.2 µM; 0.46% of 350,000 active; AID 588473, 2011;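 active means activation of at least 50%, plus an integration ratio under a set limit after plate pattern correction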
aDG glyco up – activators of alpha-DG glycosylation, primary screen, uHTS, Pro5-aDG cells, AlphaScreen; alpha-DG glycosylation AlphaScreen (IIH6); 0% Pro5, 100% B10-LARGE cell signal; activation, % at 10 µM; 0.22% of 360,000 active;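 active means activation of at least 8% versus controls, or a plate z-score of at least 8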;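 further: Pro5 are CHO cells carrying HIG-tagged alpha-DG that lacks glycosylation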
Cardio protect – cardioprotection against H2O2-induced cell death, primary screen, uHTS, H9c2 cells, ATPLite luminescence. AID 588492, 2011. 0.63% of 360,000 active. H9c2 cardiomyocytes, H2O2 injury protection, 2 h. protection from H2O2 cell death, % at 20 µM;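 active means compounds giving at least 50% protection of heart cells from peroxide-induced death in the single-dose screen, raw or plate-pattern-corrected value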
PfG6PD inh – PfG6PD enzyme inhibitors, primary screen, biochemical, fluorescence intensity, uHTS | glucose-6-phosphate dehydrogenase-6-phosphogluconolactonase (Plasmodium falciparum 3D7) | PfGluPho enzyme, NADPH resazurin-diaphorase fluorescence | inhibition, % at 20 µM | 0.78% of 350,000 active;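 active means inhibition reaching at least a set limit at 20 µM in the primary screen, cut at about 59% in these data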
aDG conf – alpha-DG glycosylation enhancers, retest, confirmation, single concentration, Pro5-aDG cells. shares compounds with aDG glyco up. IIH6 AlphaLISA; scaled to LARGE-overexpressing B10 cells as 100%. activation, % at 10 µM (by protocol). 17% of 600 active. AID 651671, 2012;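 active means activation of at least 7% in one or more replicates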;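 further: cells exposed to compound for two days before detection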
Each line names hits and unclear results; the compound was inactive in the other large screens (follow-up assays come after a bar, where shown).

CCN1CCN(C(=O)C(C)Nc2ccc(OC)cc2OC)CC1 (stereo unspecified)	none
O=C(CNc1cccc([N+](=O)[O-])c1)N/N=C/c1ccc([N+](=O)[O-])o1	aDG glyco up 19 | aDG conf 4.7
Clc1ccc(CNCCCSc2ncccn2)cc1Cl	aDG glyco up 2.4 | aDG conf inactive
COc1ccc(C(=O)Nc2ccc(Cl)c(S(=O)(=O)Nc3ccccc3OC)c2)cc1	aDG glyco up 3.7 | aDG conf inactive
CN1/C(=C\C(=O)c2ccco2)C(C)(C)c2ccccc21	aDG glyco up 4.3 | aDG conf inactive
Cc1cc(C)c(C(N)=O)c(Nc2cccc3ccccc23)n1	aDG glyco up 5.7 | aDG conf inactive
CCC(C)Nc1nc(-c2c[nH]c3ccccc23)cs1 (stereo unspecified)	aDG glyco up 7.7 | aDG conf 6.9
CC(=O)c1ccc(N2CCN(C(=O)c3ccc(-c4ccccc4)cc3)CC2)cc1	none
CNc1nc(-c2c[nH]c3ccccc23)cs1	aDG glyco up 10.9 | aDG conf 7.9
N#Cc1c(-c2cccnc2)cc(-c2ccccc2)nc1N	none
CCc1ccc(Nc2cc(=O)n(C3CCCCC3)c(=O)[nH]2)cc1	aDG glyco up 6.9 | aDG conf inactive
CC1(C(=O)N/N=C/c2ccc([N+](=O)[O-])o2)CC1(Br)Br (stereo unspecified)	aDG glyco up 4.6 | aDG conf inactive
COc1ccc(N=C2C(=Nc3ccc(OC)cc3)N(c3ccc(OC)cc3)C(=S)N2C(=O)c2ccc(OC)cc2)cc1	none
Cc1cccc(C)c1NC(=O)c1ccc(-n2cncn2)nc1	aDG glyco up 3.8 | aDG conf inactive
N#Cc1cc2c([nH]c1=S)CCCC2	none
Fc1ccc(-c2cc3nc4c(c(N5CCOCC5)n3n2)CCCC4)cc1	none
COc1cc(/C=N/n2cnnc2-n2nc(C)cc2C)cc([N+](=O)[O-])c1O	none
Cc1ccccc1OCC(=O)N/N=C/c1ccc([N+](=O)[O-])o1	aDG glyco up 7.9 | aDG conf inactive
O=C(/C=C/c1ccccc1[N+](=O)[O-])N1CCN(c2ccc(F)cc2)CC1	none
CCCN(CCC)C(=O)C1CCCN(S(=O)(=O)c2ccc3c(c2)oc(=O)n3C)C1 (stereo unspecified)	aDG glyco up 8.0 | aDG conf inactive
CC(C)c1cc(-c2cc(-c3ccc(Cl)cc3)on2)nc(NC2CCCC2)n1	aDG glyco up 5.7 | aDG conf inactive
O=C(/C=C/c1ccc(Cl)c(Cl)c1)Nc1cccnc1	aDG glyco up 3.1 | aDG conf inactive
COc1ccc(CC(O)COS(N)(=O)=O)cc1 (stereo unspecified)	none
CC(C)c1ccc(NC(=O)C2Cc3c(-c4ccc(Cl)cc4)ccnc3O2)cc1 (stereo unspecified)	aDG glyco up 5.0 (no result: CRFR2-BP antag, CRFR2-BP ag, PfG6PD inh) | aDG conf 6.5
Oc1cccc(C=NCc2ccccc2)c1	aDG glyco up 51 | aDG conf inactive
COC(=O)c1ccc(COC(=O)c2ccc(-n3cnnn3)cc2)o1	none
Cc1nc(-c2ccc3c(c2)OCCCO3)cs1	none
Cc1c(O)cc2c(c1O)C(=O)CC(c1ccc(O)cc1)O2 (stereo unspecified)	aDG glyco up 4.7 | aDG conf inactive
O=C(CSc1nnc(NC(=O)c2ccco2)s1)Nc1ccccc1Br	aDG glyco up 2.2 | aDG conf inactive
O=C(N/N=C/c1ccc([N+](=O)[O-])o1)c1ccccc1-n1cccc1	aDG glyco up 3.3 | aDG conf inactive
CCOC(=O)C1CCN(C(=O)c2cc3c(ccc4ccccc43)o2)CC1	none

Screening data as filed in PubChem.
